14-3-3 Bad PPI: disrupts binding of bovine 14-3-3 zeta to phospho-Bad peptide | inhibition, % at 21.7 µM | AID 781 | TR-FRET 14-3-3zeta/Dy647-pBad peptide displacement, 1 h | P63103 | actives 0.71% (n = 220,000);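 active = inhibition above about 70%, limit read from the data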
Target sequence (P63103 whole entry, looked up): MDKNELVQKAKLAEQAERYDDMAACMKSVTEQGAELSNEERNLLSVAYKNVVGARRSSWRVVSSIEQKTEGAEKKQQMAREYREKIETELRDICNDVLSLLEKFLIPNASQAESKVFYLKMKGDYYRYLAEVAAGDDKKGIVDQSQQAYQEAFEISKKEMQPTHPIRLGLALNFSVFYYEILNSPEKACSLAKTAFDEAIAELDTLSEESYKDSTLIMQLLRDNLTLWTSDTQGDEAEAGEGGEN
Bim-Mcl-1: disrupts Bim peptide binding to human Mcl-1. Q07820. Bead-based flow cytometry, Bim peptide-Mcl-1 binding. inhibition, % at 10 µM. actives 0.1% (n = 190,000); in the data active = inhibition above about 40%
Target sequence (Q07820 whole entry, looked up): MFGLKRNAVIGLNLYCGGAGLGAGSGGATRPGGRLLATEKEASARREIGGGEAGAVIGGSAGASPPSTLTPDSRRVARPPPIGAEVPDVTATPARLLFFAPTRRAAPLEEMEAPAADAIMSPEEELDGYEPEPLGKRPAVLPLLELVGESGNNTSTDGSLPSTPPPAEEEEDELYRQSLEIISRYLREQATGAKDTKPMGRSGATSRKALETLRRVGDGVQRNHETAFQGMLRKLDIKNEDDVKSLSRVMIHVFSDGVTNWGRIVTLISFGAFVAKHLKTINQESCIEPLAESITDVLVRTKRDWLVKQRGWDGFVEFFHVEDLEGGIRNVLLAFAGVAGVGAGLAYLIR
eIF4E 4G PPI: eIF4E/eIF4G interaction inhibition in translation initiation. P63073+Q04637. TR-FRET eIF4E-eIF4GI(517-606) binding, 2 h. inhibition, % at 21.7 µM. actives 0.37% (n = 220,000)
Mcl1-Bid inh: Mcl-1/Bid interaction inhibition; TR-FRET Mcl-1/Bid-Dy647 peptide binding, 1536-well; Q07820; actives 0.97% (n = 220,000); inhibition, % at 21.7 µM;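 active = compounds that cut the binding signal by more than half at the single screening dose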;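 note: His-tagged Mcl-1 with europium anti-His antibody binding Bid BH3 peptide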
Mcl1 Noxa PPI: disrupts binding of human Mcl-1 to Noxa peptide. Q07820. TR-FRET Mcl-1/Noxa peptide binding, 2 h. inhibition, % at 21.7 µM. actives 1.5% (n = 220,000);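 active = compounds that cut the protein-peptide binding signal by more than 50% relative to plate controls in a single-dose test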;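 note: His-tagged Mcl-1 with rhodamine Noxa BH3 peptide and terbium anti-His antibody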
p47phox inh: p47phox (human) inhibition. P14598. actives 0.53% (n = 220,000). p47phox/p22phox peptide binding, fluorescence polarization, 2 h. inhibition, % at 24.7 µM
Hits are given with their value; – = inactive; · = no result given; + = active, no number. Shown are actives, neighbours in structure and some others; about 3.3% of the full set was active somewhere.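 Rule for the calls, unless noted: active = inhibition above about 30% (limit read from the data); inactive = the rest.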

SMILES | 14-3-3 Bad PPI | Bim-Mcl-1 | eIF4E 4G PPI | Mcl1-Bid inh | Mcl1 Noxa PPI | p47phox inh
Cc1ccc(NC(=O)O/N=C/c2c(C)nn(C(C)(C)C)c2C)cc1Cl | – | · | – | – | – | 132
CCOC(=O)C1=C(C)NC(=O)C(C(N)=O)C12CCCCC2 (centres undefined) | – | – | – | – | 57 | –
Cc1ccc(NC(=O)COC(=O)CCC(=O)c2cccs2)c(C)c1 | – | – | – | – | – | –
O=C(O)c1cc(N/N=C/C(Cl)=C/c2ccccc2)ccc1Cl | – | – | – | – | – | –
O=C(O)C1CCN(C(=O)COc2ccc(Br)cc2)CC1 | – | – | – | – | – | –
CSc1nc(NCCOCCO)c2sc3nc(-c4ccco4)c4c(c3c2n1)CCC4 | – | – | – | – | 96 | –
Cc1ccc(S(=O)(=O)N2CCC(C(=O)N/N=C/c3ccncc3)CC2)cc1 | – | – | – | – | – | –
CSCCC1COC(c2cccs2)=N1 (centres undefined) | – | – | – | – | – | –
CN(C)C(=O)C1CCC(=O)N1Cc1cccs1 (centres undefined) | 88.2 | – | – | – | – | –
COC(=O)c1c(NC(=O)c2ccccc2N(C)S(=O)(=O)c2ccccc2)sc2c1CCCC2 | – | – | – | – | – | –
O=C(CSc1nnc(-c2cccnc2)n1C1CCCCC1)NC1CCCC1 | – | – | – | – | 56.4 | –
CC(C)c1onc(C(=O)N(C)C2CCCCC2)c1[N+](=O)[O-] | – | – | – | – | – | ·
O=C(COc1ccc(S(=O)(=O)Nc2ccccc2)cc1)NCc1cccnc1 | – | – | – | – | – | –
CCCNC(=O)c1ccc2c(=O)c(O)c(-c3ccc(F)cc3)[nH]c2c1 | – | · | 97.8 | – | – | –
COCCN(C(=O)/C=C/c1ccccc1)c1nnc(-c2cccnc2)s1 | – | – | – | – | – | –
CCN(CC)C(=O)CSc1nnc(-c2cccnc2)n1CCc1ccccc1 | – | – | – | – | 61 | –
CCN1CCN(Cc2ccc(NC(=O)c3cc(NC(=O)c4cc(-c5ccc(OC)cc5)n[nH]4)cc(OC)c3)cc2C(F)(F)F)CC1 | – | · | – | – | – | 38
Cc1cc(C(=O)OCC(=O)c2ccc3c(c2)NC(=O)CO3)c2ccccc2n1 | – | – | – | 63 | – | –
Cc1ccc(/C(CSc2nccn2-c2ncc(C(F)(F)F)cc2Cl)=N\O)cc1 | – | – | – | – | – | +
Cc1ccc(S(=O)(=O)N(C)C)cc1[N+](=O)[O-] | – | · | – | – | – | –
O=C(c1ccoc1)N1CCC(CO)(CCc2ccccc2)CC1 | – | – | – | – | – | –
COc1ccccc1N(C)S(=O)(=O)c1ccc(C(=O)NC(C)(C)C)cc1 | – | – | – | – | – | 179
CCOc1cc(/C=N/Nc2ccc(C(=O)O)cc2)ccc1OC(=O)c1ccccc1C | – | · | – | – | 56 | –
Cc1ccc2occ(CN3CCN(Cc4ccccc4)CC3)c(=O)c2c1 | 72 | – | – | – | · | –
CCOCCn1c(CN2CCc3ccccc3C2)nc2c1c(=O)n(C)c(=O)n2C | – | · | – | – | – | –
SMILES | 14-3-3 Bad PPI | Bim-Mcl-1 | eIF4E 4G PPI | Mcl1-Bid inh | Mcl1 Noxa PPI | p47phox inh
N#C/C(=C\c1ccc(/C=C(/C#N)c2nn(CCO)c(N)c2C#N)cc1)c1nn(CCO)c(N)c1C#N | – | – | – | 62 | 58 | –
CCCn1c(=C(C#N)C#N)s/c(=C2\C=Cc3ccccc3N2CC)c1=O | – | – | – | – | – | 37
O=C(CSc1ccccc1F)NC(=O)NCc1ccco1 | – | – | – | – | 51.6 | –
CCOC(=O)C1CCCN(CC(=O)NC2CC2)C1 (centres undefined) | 77.2 | – | – | – | – | –
COc1ccc(NCC(=O)n2c(C)c(C)c3ccccc32)cc1OC | – | · | – | – | – | –
COc1ccc(C2CC(=O)c3cnc(NC(=O)c4cc(OC)cc(OC)c4)nc3C2)cc1 (centres undefined) | – | – | – | – | – | –
Cc1ccc2nc(SCC3CCCCO3)[nH]c2c1 (centres undefined) | – | · | – | – | – | –
CCOc1cc(N2CCCC2)ccc1[N+](=O)[O-] | – | – | – | – | – | –
O=C1c2ccccc2C(=O)N1CCCCN(C(=O)c1cccc([N+](=O)[O-])c1)c1ccc(Cl)cc1 | – | – | – | 54 | – | –
Cc1c2c(c(C)n1C)C(C(=O)NC1CCCCC1)N(Cc1ccccc1)C2=O (centres undefined) | – | – | – | – | – | –
CCOC(=O)CSc1nc(C2CC2)cc(-c2ccc(Cl)cc2)c1C#N | – | – | – | 97 | – | –
COc1ccc(N2CCC(CNC(=O)Nc3ccc(Cl)cc3)C2)cc1 (centres undefined) | – | – | – | – | 76 | –
COc1ccc(S(=O)(=O)N2CCC(C(=O)NCCc3ccc4c(c3)OCO4)CC2)cc1 | – | – | – | – | – | 42.0
Cc1cc(C)n(CCCNCC(O)c2ccccc2)n1 (centres undefined) | 84.7 | – | – | – | – | –
COc1ccc(OCc2nnc(SC(C)C(=O)Nc3nccs3)n2-c2ccccc2)cc1 (centres undefined) | – | – | – | – | – | 36.0
CC[C@H](C)[C@H](NC(N)=O)C(=O)NCCc1ccc(Cl)cc1Cl | – | – | – | – | – | –
Cc1nnc(SCC(=O)c2cc(C)n(-c3ccc4c(c3)OCO4)c2C)s1 | – | – | – | – | – | –
O=C(CN1C(=O)NC(c2ccccc2)(c2ccccc2)C1=O)Nc1ccc2[nH]c(=O)[nH]c2c1 | – | · | – | – | 64 | –
COCCCNC(=O)CSc1ccsc1[N+](=O)[O-] | – | – | – | – | – | –
O=C(NCCN1CCNCC1)c1ccccn1 | 73 | – | – | – | – | –
Cc1ccc(C(=O)OCC(=O)c2cc(C)n(CC3CCCO3)c2C)cc1 (centres undefined) | – | – | – | – | – | 59
